# Experimental data as given in PubChem BioAssay (NCI).
# About 83,000 compounds went through this panel and 20% of them were active in at least one assay; those are over-represented in the sample as a whole.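 Note: values are percent growth. 100 is the growth of untreated cells, values between 100 and 0 indicate rising inhibition; between -100 and 0 indicates cell death.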 A number with no mark means an inactive call. Activity calls are given as the source filed them. Rule for the calls: active = growth percent below 10; inactive = the rest.
# Experiments:
# Test in all cases: NCI-60 one-dose screen, 48 h (100 = growth as untreated, 0 = no growth, -100 = all killed)
# Conditions in all cases: 10 µM unless noted
# [1] = tested on: NCI-H23 lung
# [2] = tested on: NCI-H226 lung
# [3] = tested on: NCI-H322M lung
# [4] = tested on: HOP-62 NSCLC
# [5] = tested on: NCI-H460 lung
# [6] = tested on: HOP-92 NSCLC
# [7] = tested on: NCI-H522 lung
# [8] = tested on: A549/ATCC NSCLC
# [9] = tested on: 786-0 renal
# [10] = tested on: COLO 205 colon
SMILES,growth [1],growth [2],growth [3],growth [4],growth [5],growth [6],growth [7],growth [8],growth [9],growth [10]
CC(Oc1ccc(C(=O)O)cc1C(F)(F)F)c1ccc(Oc2ccccc2)cn1 (stereo not given),98.6%,97.6%,99.5%,99.1%,104%,97.8%,88.2%,99.9%,99.4%,130%
Cc1nc2ccc(Cl)cn2c1-c1nnc(SCc2ccc([N+](=O)[O-])cc2)o1,55.9%,56.4%,63.6%,49.6%,49.5%,48.3%,45.8%,66.8%,62.5%,105%
CCCOC(=O)N[C@H]1CCc2cc(OC)c(OC)c(OC)c2-c2ccc(SC)c(=O)cc21,35%,13%,32.7%,39.3%,0.992% (active),34.9%,21.5%,22.6%,24.1%,1.57% (active)
Cc1c2cc[nH]c(=O)c2c(C)c2c1[nH]c1cc(OCCN3CCN(C)CC3)ccc12,-18.1% (active),2.73% (active),7.9% (active),-16.9% (active),-20.5% (active),18.8%,-23.9% (active),-21.4% (active),20.9%,-10.1% (active)
CC(Sc1nc2sc3c(c2c(=O)n1-c1ccc(Cl)cc1)CCCC3)C(=O)Nc1nc(-c2ccc(Br)cc2)cs1 (stereo not given),95.3%,94.3%,95.8%,91.5%,104%,110%,82.1%,100%,92.6%,110%
COc1cc2cc(Oc3cccc(NC(=O)Nc4cc(C(F)(F)F)cc(C(F)(F)F)c4)c3)c(C)nc2cc1OC,2.28% (active),-10.2% (active),14.9%,-54.1% (active),7% (active),-25.4% (active),-33.4% (active),5.93% (active),-16.6% (active),-81.2% (active)
O=C1/C=C/[C@@H](O)[C@@H]2C[C@@H](O)C[C@H]2/C=C/CCC[C@H](CCc2ccc3ncccc3c2)O1,-32.5% (active),-28.7% (active),17.6%,15.3%,15%,30.2%,-53.4% (active),19.2%,-50.2% (active),-98.4% (active)
CC(=O)Nc1ccc(-n2cnc3cc(-c4ccc(OCCN5CCCCC5)cc4)ccc32)cc1,73.2%,74.1%,104%,82.5%,4.54% (active),105%,91.9%,-3.26% (active),-40.9% (active),107%
COC(=O)c1ccc2c(c1)[n+](=O)c(C(C)=O)c(C(F)(F)F)n2[O-],-62.2% (active),-17.1% (active),66.2%,-9.08% (active),-88.8% (active),-57% (active),-80.7% (active),28.6%,-40.5% (active),-100% (active)
Nc1nc(Nc2ccccc2SSc2ccccc2Nc2nc(N)nc(-c3ccc(C(F)(F)F)cc3)n2)nc(-c2ccc(C(F)(F)F)cc2)n1,31.5%,55.3%,88.6%,47.8%,40%,90.7%,80%,5.2% (active),81.4%,86.1%
Cn1ccnc1C(=O)/C=C/c1ccc(CC(=O)Nc2ccc(F)cc2)cc1,27.8%,82.5%,42.8%,18.4%,3.59% (active),71%,16.9%,38.2%,30.4%,41.6%
CCCCC/C=C/C(C)=C/C1CC(C)C/C=C/CCC(O)C(OC(N)=O)CCC(C)CC(O)C(C)C(=O)O1 (stereo not given),97.6%,104%,101%,82.7%,67%,24.5%,79.2%,85%,77.9%,121%
